A short description of assay [1]: Viability qHTS for spleen associated tyrosine kinase inhibitor (SYKi) naive MV4-11 cells (AID 1963823). Further: nearly all actives have a fitted effect of over 40% in size. An outline of the steps: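 Compounds were dispensed acoustically onto plates, MV4-11 cells (SYKi-naive) added at 500 per well, and plates incubated 72 hr at 37 C. CellTiter-Glo was added and luminescence measured after 10 min.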
Background: In qHTS, concentration-response curves come from the screen itself.

Assay [2] is described as follows: Viability qHTS for spleen associated tyrosine kinase inhibitor (SYKi) drug resistant MV4-11 cells (AID 1963824). Further: nearly all actives have a fitted effect of over 35% in size. An outline of the steps: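 SYK inhibitor-resistant MV4-11 AML cells, 500 per well, added to predispensed compounds and incubated 72 hr at 37 C, 5% CO2. Viability measured by CellTiter-Glo luminescence after 10 min at room temperature.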
Assay [3] is described as follows: Quantitative highthroughput screen to assess conditional lethalithy of NOMO1 cells grown in RPMI1640 with untreated serum (RPMI+s) (AID 1963876). Further: nearly all actives have a fitted effect of over 35% in size.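 On Viability: 100% = DMSO wells and 0% = empty wells without cells.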 An outline of the steps:
(§1)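 Each medium arm—HPLM with 10% dialyzed FBS, or RPMI1640 with 5 mM glucose and 10% untreated or dialyzed FBS—was screened against an 11-point, 3-fold compound titration for 48 h at 37 °C, with CellTiter-Glo luminescence as endpoint.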

Assay [4] is described as follows: Quantitative highthroughput screen to assess conditional lethalithy of NOMO1 cells grown in RPMI1640 with dialyzed fetal bovine serum (RPMI+ds) (AID 1963877). Further: nearly all actives have a fitted effect of over 30% in size.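 On Viability: series mostly up to about 46 µM; 100% = DMSO control wells and 0% = empty wells.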 The gist of the method:
as §1

Assay [5] is described as follows: Quantitative highthroughput screen to assess conditional lethalithy of NOMO1 cells grown in Human Plasma-Like Medium with dialyzed fetal bovine serum (HPLM+ds) (AID 1963878). Further: nearly all actives have a fitted effect of over 35% in size.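 On Viability: 100% = DMSO wells and 0% = empty wells on each plate.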 The gist of the method:
as §1

A short description of assay [6]: Quantitative highthroughput screen to assess conditional lethalithy of P12 Ichikawa cells grown in Human Plasma-Like Medium with dialyzed fetal bovine serum (HPLM+ds) (AID 1963879). Further: nearly all actives have a fitted effect of over 35% in size. On Viability: series mostly up to about 46 µM. Particulars: Potency: viability. An outline of the steps:
as §1

A short description of assay [7]: Quantitative highthroughput screen to assess conditional lethalithy of P12 Ichikawa cells grown in RPMI1640 with untreated serum (RPMI+s) (AID 1963881). Further: nearly all actives have a fitted effect of over 35% in size.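 On Viability: series mostly up to about 46 µM; 100% = DMSO wells and 0% = empty wells without cells.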 Conditions: Potency: viability. An outline of the steps:
as §1

A short description of assay [8]: Quantitative highthroughput screen to assess conditional lethalithy of SEM cells grown in Human Plasma-Like Medium with dialyzed fetal bovine serum (HPLM+ds) (AID 1963882). Further: nearly all actives have a fitted effect of over 35% in size. On Viability: series mostly up to about 46 µM. An outline of the steps: as §1
Assay [9] is described as follows: Quantitative highthroughput screen to assess conditional lethalithy of SEM cells grown in RPMI1640 with unreated serum (RPMI+s) (AID 1963883). Further: nearly all actives have a fitted effect of over 35% in size.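 On Viability: 100% = DMSO wells and 0% = empty wells without cells.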 The gist of the method: as §1
Assay [10] in a line: Quantitative highthroughput screen to assess conditional lethalithy of SEM cells grown in RPMI1640 with dialyzed fetal bovine serum (RPMI+ds) (AID 1963884). Further: nearly all actives have a fitted effect of over 35% in size.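 On Viability: series mostly up to about 46 µM; 100% = DMSO control wells and 0% = empty wells without cells.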 The gist of the method: as §1
Assay [11] can be described thus: Cellular viability qHTS for adrenocortical cancer (ACC) cell line NCI-H295R (AID 1963990). Further: nearly all actives have a fitted effect of over 60% in size. An outline of the steps:
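Adrenocortical carcinoma cells, suspended at 300 000 cells/mL in serum-free DMEM plus ITS, rested overnight before pin transfer of compound. After two days' incubation, ATP-dependent luminescence was recorded and curve-fitted.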

Assay [12] in a line: Cellular viability qHTS for adrenocortical cancer (ACC) cell line SW-13 (AID 1963989). Further: nearly all actives have a fitted effect of over 65% in size.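 On activity (max response): cells grown in serum-free medium with ITS supplement; on the % scale 0 is the no-effect control and ±100 the full control effect.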 Conditions: SW-13 ACC cells viability, CellTiter-Glo, 48 h; activity (max response): stronger effect = lower value. The gist of the method:
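IC50 and maximal-response values come from four-parameter logistic fits of titration data. SW-13 cells in serum-free medium received compounds (up to 46 uM final) for 48 h before CellTiter-Glo luminescence.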

Assay [13] is described as follows: Quantitative highthroughput screen to assess conditional lethalithy of P12 Ichikawa cells grown in RPMI1640 with dialyzed fetal bovine serum (RPMI+ds) (AID 1963880). Further: nearly all actives have a fitted effect of over 35% in size.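 On Viability: 100% = DMSO wells and 0% = empty wells on each plate.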 Particulars: Potency: P12-Ichikawa viability. An outline of the steps: as §1

Molecules are shown by their SMILES. Several values for one entry are separate records, joined by “and”; a condition that tells them apart may be missing. Equal values may be shown once. Results filed as inconclusive are left out. Values without a mark were called inactive. Activity calls are given as the source filed them. The call rests on the fitted dose curve; in most records, active means well fitted curve in the direction sought with a large enough effect; inconclusive means small, poorly fitted or top-dose-only effect, or another doubt; inactive means no such curve, though single readings can be large; an effect the other way counts as inactive or inconclusive. Peptide text beside a SMILES is read from it. * marks the point of attachment. Cbz = O=C(OCc1ccccc1)*
Potency means the concentration at half of the fitted maximal effect.

For the compound `CC(C)(C)C(=O)OCOP(=O)(COCCn1cnc2c(N)ncnc21)OCOC(=O)C(C)(C)C`, the Potency in [1] is 944 nM (active) and 372 nM (active); in assay [2], 944 nM (active) and 411 nM (active); in assay [3] it was 235 nM (active); in assay [4], 418 nM (active); in assay [5] it was 1180 nM (active); in [6], 526 nM (active). In addition, the Potency in [7] is 332 nM (active); in [8] it was 469 nM (active); in assay [9], 105 nM (active); in assay [10] it was 105 nM (active); in [11] it was 18.4 µM (active) and 12.6 µM (active).

`CN1CCC(=C2c3ccccc3CC(=O)c3sccc32)CC1`: the Potency is 26.3 µM (active) in [1]; 23.7 µM (active) and 20.9 µM (active) in [2]. The Potency entry in [3], in assay [4], in assay [5], in [6], in assay [8] and in assay [9] was “inactive” in each case. Besides, the Potency entry in [10] and in [11] was “inactive” in each case. Further, the activity (max response) in assay [12] is -6.42% and -1.59%.

Consider `CCn1c(-c2nonc2N)nc2cnc(Oc3cccc(NC(=O)c4ccc(OCCN5CCOCC5)cc4)c3)cc21`, for which the Potency in assay [1] is 517 nM (active) and 934 nM (active); in assay [2], 3.66 µM (active) and 5.25 µM (active); in assay [3], 5900 nM (active); in assay [4] it was 1180 nM (active); in [6], 9350 nM (active); in [8], 13200 nM (active). Also, the Potency result in assay [5] was “inactive”.

Turning to `CN1CC(=O)NC1=NC(=O)Nc1cccc(Cl)c1`, the Potency entry in assay [1], in assay [2], in assay [3], in assay [4], in [5] and in [6] was “inactive” throughout. Also, the Potency entry in [7], in assay [9], in assay [10] and in assay [11] was “inactive” throughout. In addition, in assay [12], the activity (max response) was -5.87%.

With `CC(C)C[C@@H](C=O)NC(=O)[C@H](CC(C)C)NC(=O)[C@H](CC(C)C)NC(=O)OCc1ccccc1` (Cbz-Leu-Leu-Leu-aldehyde), the Potency in assay [1] was 0.833 µM (active); in [2], 1.05 µM (active); in [3], 743 nM (active); in [4] it was 2090 nM (active); in [5], 1480 nM (active); in assay [6], 2960 nM (active). Moreover, the Potency in [7] was 1180 nM (active); in [8], 662 nM (active); in assay [9] it was 332 nM (active); in [10], 743 nM (active); in assay [12], 794 nM (active).

For the compound `CC(C)C1CCC(C(=O)N[C@H](Cc2ccccc2)C(=O)O)CC1` (stereo not given in full), the Potency entry in [1], in assay [2], in assay [3], in [4], in [5] and in assay [6] was “inactive” throughout. Further, the Potency entry in assay [7], in assay [9], in assay [10] and in assay [11] was “inactive” throughout. Besides, the activity (max response) in [12] is 3.47% and 2.35%.

Take `O=C(c1ccc(F)cc1)C1CCN(CCn2c(=O)[nH]c3ccccc3c2=O)CC1`: the Potency result in assay [1], in [3], in assay [4], in [5], in assay [6] and in assay [7] was “inactive” throughout. In addition, the Potency entry in assay [8], in [9], in assay [10] and in assay [11] was “inactive” each time. In addition, the Potency in [2] is 16.8 µM (active). In assay [12], the activity (max response) is -13.7%.

In the case of `CC#C[C@]1(O)CC[C@H]2[C@@H]3CCC4=CC(=O)CCC4=C3[C@@H](c3ccc(N(C)C)cc3)C[C@@]21C`, the Potency is 18.6 µM (active) in [1]; 21.1 µM (active) and 16.6 µM (active) in assay [2]; 6620 nM (active) in [3]; 7430 nM (active) in assay [4]; 8330 nM (active) in [5]; 9350 nM (active) in assay [6]. The Potency in [11] is 20.6 µM (active) and 25.1 µM (active).

Consider `Cc1ccn(-c2ccc(-c3ncco3)cc2)c(=O)c1-c1ccc2nc(N)ncc2c1`, for which the figures for the Potency in assay [1], in assay [2] and in assay [10] were 1.64 µM (active), 2.31 µM (active) and 1870 nM (active), respectively. In addition, the Potency result in assay [3], in assay [4], in [5], in assay [6] and in [11] was “inactive” each time.

Turning to `Clc1ccc(C(Cn2ccnc2)OCc2c(Cl)cccc2Cl)c(Cl)c1` (stereo not given), the Potency in assay [1] is 16.8 µM (active) and 8.33 µM (active); in [2] it was 21.1 µM (active) and 8.33 µM (active); in [11] it was 25.1 µM (active). Besides, the Potency entry in assay [3], in [4], in assay [5], in [6], in [8] and in assay [9] was “inactive” each time. Further, in assay [10], the Potency result is “inactive”.

For the compound `CC[C@@]1(O)C(=O)OCc2c1cc1n(c2=O)Cc2cc3c(CN(C)C)c(O)ccc3nc2-1`, the Potency in assay [1] was 59.6 nM (active) and 58 nM (active); in assay [2], 0.0332 µM (active); in [3] it was 526 nM (active); in assay [4], 526 nM (active); in assay [5], 332 nM (active); in assay [6], 105 nM (active). Moreover, the Potency is 74.3 nM (active) in assay [7]; 166 nM (active) in assay [8]; 93.5 nM (active) in assay [9]; 105 nM (active) in [10]; 562 nM (active) in assay [12].

On to `O=C1N(c2ccccc2)c2ccccc2C1(Cc1ccncc1)Cc1ccncc1`, for which the Potency result in [1], in assay [2], in assay [3], in assay [4], in assay [5] and in [6] was “inactive” in each case. Moreover, the Potency entry in assay [8], in assay [10] and in assay [11] was “inactive” in each case. Further, the activity (max response) in assay [12] is -5.03% and 7.18%.

Regarding `CC(C)OC(=O)C(C)(C)Oc1ccc(C(=O)c2ccc(Cl)cc2)cc1`, the Potency entry in [1], in assay [2], in assay [3], in [4], in assay [5] and in [6] was “inactive” in each case. The Potency entry in [7] and in assay [11] was “inactive” throughout. In assay [9], the Potency is 10500 nM (active).

Turning to `CC(O)C1C(=O)N2C(C(=O)O)=C(SC3CNC(C(=O)N(C)C)C3)C(C)C12` (stereo not given), the Potency result in assay [1], in assay [2], in [3], in assay [4], in assay [5] and in [13] was “inactive” each time. The Potency result in assay [7], in assay [8], in assay [9] and in [10] was “inactive” throughout.

Regarding `CN(C)Cc1c(C(=O)NCCOc2ccc(C(=O)NO)cc2)oc2ccccc12`, the Potency is 326 nM (active) and 296 nM (active) in assay [1]; 259 nM (active) and 235 nM (active) in [2]; 4180 nM (active) in assay [3]; 4180 nM (active) in [4]; 4180 nM (active) in [5]; 2350 nM (active) in assay [6]. The Potency in [13] is 2960 nM (active); in [9], 1320 nM (active); in assay [10] it was 1480 nM (active); in assay [12], 1260 nM (active); in [11], 0.794 µM (active).
